# AI-2 QS mod – modulates the Vibrio harveyi AI-2 quorum sensing system | Vibrio harveyi JMH597 AI-2 luminescence/OD600 ratio, 9 h; hits give low values; strain lacks LuxN and CqsS sensors; 0 = neutral-control median | activity change, % at 7.5 µM | actives 0.4% (n = 300,000); in the data active means activity change below about -75%, passing the limit was not always enough;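 further: luminescence divided by OD600 gain over 9 h not by final OD600 alone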
# Efflux pump inh – blocks antifungal efflux pumps in multiplex yeast assay | S. cerevisiae Candida pump triplex, Nile Red efflux | inhibition, % at 10 µM | actives 0.44% (n = 330,000) | AID 485275;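 active means plate passing quality check with inhibition over a set limit, or well fluorescence over plate mean plus 4 SD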;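 further: Nile Red retained in pooled yeast measured as flow cytometry median fluorescence; 0% = buffer negative control and 100% = Enniatin B positive control; higher means more Nile Red kept so more efflux inhibition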
# SUMO Mot1 rescue – inhibitors of SUMOylation pathway: yeast Mot1-301 growth rescue. actives 1% (n = 320,000). growth rescue, % at 18.8 µM. S. cerevisiae Mot1-301 growth rescue, ATP luminescence, 38.5C; percent above DMSO median, 100 means doubled;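 active means every valid replicate shows activation above 250% relative to neutral control wells; inactive means the rest, any valid replicate at or below 250%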;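 further: OY570 slx delta 5 strain wells were the positive control but not used for scaling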
# ATG4B inhibitor – inhibitors of human ATG4B cysteine protease | inhibition, % at 8.33 µM | AID 504462 | Q9Y4P1 | ATG4B cleavage of LC3-PLA2, NBD-HPC fluorescence, 1 h | actives 0.51% (n = 340,000); in the data active means inhibition above about 40%
# Target sequence (Q9Y4P1 whole entry, looked up): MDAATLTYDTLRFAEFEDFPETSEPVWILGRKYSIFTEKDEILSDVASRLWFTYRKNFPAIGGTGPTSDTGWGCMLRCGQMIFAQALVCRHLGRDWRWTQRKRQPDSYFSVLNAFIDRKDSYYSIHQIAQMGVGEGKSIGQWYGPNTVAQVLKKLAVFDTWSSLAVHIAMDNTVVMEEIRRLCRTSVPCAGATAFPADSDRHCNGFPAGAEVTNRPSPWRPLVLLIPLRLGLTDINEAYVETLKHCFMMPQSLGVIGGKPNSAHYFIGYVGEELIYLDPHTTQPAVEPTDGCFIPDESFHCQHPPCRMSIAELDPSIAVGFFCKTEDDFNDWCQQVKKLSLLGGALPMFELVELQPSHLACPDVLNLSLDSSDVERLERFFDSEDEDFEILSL
# V-ATPase pHluor – alters yeast V-ATPase proton transport. S. cerevisiae, pHLuorin cytosolic pH fluorescence. response, % at 10 µM. actives 0.37% (n = 350,000); in the data active means response mostly above about 7.3%, no sharp cut-off; inactive means mostly below about 5.4%; further: actives read high
# Yeast cmpd fluor – counter-screen for efflux pump inhibitors: compound fluorescence. shares compounds with Efflux pump inh. actives 4% (n = 1,700). S. cerevisiae AD/pABC3, flow cytometry. AID 588517. fluorescence ratio to DMSO, % at 10 µM;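 active means fluorescence ratio to DMSO above its plate's cutoff, the plate mean ratio plus 5 SD, cut at about 210% in these data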;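 further: unstained yeast with no Nile Red so the signal is compound autofluorescence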
# Mdr1 pump inh – inhibitors of Candida albicans Mdr1 efflux pump | shares compounds with Efflux pump inh | actives 1% (n = 1,700) | inhibition, % at 10 µM | S. cerevisiae AD/CaMDR1, Nile Red efflux, flow cytometry; in the data active means inhibition above about 26%;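 further: 0% = DMSO vehicle and 100% = reference inhibitor; higher means more Nile Red retained so more efflux inhibition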
# CaCdr2 efflux inh – inhibitors of Candida albicans Cdr2 efflux pump; shares compounds with Efflux pump inh; S. cerevisiae AD/CaCDR2, Nile Red retention, flow cytometry; Nile Red retention ratio vs DMSO, % at 10 µM; actives 4% (n = 1,700); AID 588520; in the data active means Nile Red retention ratio vs DMSO above about 190%;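 further: higher ratio means more blocking of Cdr2 efflux of the dye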
# Cdr1 pump inh – inhibitors of Candida albicans Cdr1 efflux pump | shares compounds with Efflux pump inh | S. cerevisiae AD/CaCDR1, Nile Red efflux, flow cytometry | inhibition, % at 10 µM | actives 1% (n = 1,700) | AID 588522;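 active means inhibition above the screen-wide mean plus twice its standard deviation, cut at about 32% in these data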
# * marks the source's active call; other numbers are inactive results; i = inactive; · = no result shown. Compounds with a hit are over-represented: about 2.5% of the library has one in this group of screens.
SMILES,AI-2 QS mod,Efflux pump inh,SUMO Mot1 rescue,ATG4B inhibitor,V-ATPase pHluor,Yeast cmpd fluor,Mdr1 pump inh,CaCdr2 efflux inh,Cdr1 pump inh
COc1ccc(CN2C(=O)C(C)Nc3ncnc(N4CCN(c5ccccc5)CC4)c32)cc1 (configuration not stated),·,0.0,12.9,-0.1,0.0,94.4,-0.1,116.5,0.0
CN(C)S(=O)(=O)c1cccc(C(=O)Nc2ccccc2)c1,12.3,0.0,-26.5,-1.4,-0.8,·,·,·,·
O=C(c1ccco1)N1CCN(C(=O)c2cc(-c3ccncc3)nc3ccc(Br)cc23)CC1,12.9,0.1,23.7,3.8,-2.3,·,·,·,·
COc1ccccc1/C=C/C1=NC(=C\C=C/c2ccccc2)/C(=O)O1,32.9,5.2*,3.1,19.2,4.7,112.7,0.1,110.1,0.4
COc1ccccc1/C(C)=N/NC(=S)NCc1ccccc1,17.3,0.0,150.6,-8.3,-0.7,·,·,·,·
CCCC(=O)OCC(=O)c1[nH]c(C)c(C(C)=O)c1C,18.7,0.0,-17.8,11.9,-1.7,·,·,·,·
COc1cccc(NC(=O)c2ccc3c(c2)CCCC3)c1,-31.2,51.5*,-22.7,2.9,-1.9,103.6,-0.2,99.6,0.0
O=C(O)C1CCCCC1C(=O)Nc1nc(-c2cccs2)cs1 (configuration not stated),29.0,0.2,-5.7,13.5,-7.5,·,·,·,·
CCCn1cnc2c(=S)nc(N)[nH]c21,45.2,0.0,10.1,6.5,-0.8,·,·,·,·
CCCn1ncc(CN2CCC(C(=O)Nc3cccc(-c4cccc(F)c4)c3)CC2)c1C,11.8,0.4,8.7,-14.8,-1.8,·,·,·,·
Cc1cc(S(=O)(=O)N2CCOCC2)ccc1OCC(=O)Nc1ccc(Br)cc1F,46.9,0.9*,142.1,-4.0,-12.6,110.0,0.3,96.3,0.3
COC(=O)CN1C(=S)N(c2ccc(Cl)cc2)C(=O)C1CC(=O)Nc1ccc(Cl)cc1 (configuration not stated),-28.0,0.5*,10.8,-13.5,3.6,93.5,-0.1,107.2,-0.1
Cc1ccc(C(C)(C)C)cc1S(=O)(=O)N1CCC(C(=O)N2CCN(c3ccc(O)cc3)CC2)CC1,·,0.8*,218.3,-16.7,1.9,116.8,0.2,118.2,0.2
Fc1ccc(-c2csc3[n+]2CCS3)cc1,3.1,3.0*,10.5,2.4,-4.0,90.5,-0.3,88.8,-0.3
Cc1cc(C(=O)N/N=C/c2cccc3ccccc23)c(C)o1,45.4,-0.2,194.2,-13.8,1.3,·,·,·,·
COc1cccc(C(C(=O)NC(C)(C)C)N(C(=O)CCC(=O)Nc2cc(C)on2)C(C)C)c1OC (configuration not stated),27.1,0.1,-2.2,-12.6,-1.2,111.5,0.1,105.7,0.1
COc1cccc(C(C(=O)NC(C)(C)C)N(C(=O)CCC(=O)Nc2cc(C)on2)C(C)(C)C)c1OC (configuration not stated),-0.7,0.0,0.5,-1.6,2.2,93.5,-0.3,98.5,-0.1
CCCCN1C(=S)NC[C@@H]1Cc1cccc2ccccc12,4.5,0.2,2.5,-10.4,-0.1,92.1,-0.5,95.1,-0.1
Cc1ccc(CNC(=O)COC(=O)c2ccc(Cl)c(N)c2)cc1,16.4,0.1,·,-8.9,1.0,·,·,·,·
Cc1ccc(C)n1-c1ccc(N2CCOCC2)nc1,5.0,12.0*,10.2,14.1,-0.1,98.9,-0.4,87.9,0.0
COc1cc(OC)c(OC)cc1/C=N/NC(=O)C[n+]1ccccc1,19.4,7.6*,-0.7,6.9,3.1,93.4,-0.3,83.1,-0.1
O=C(NC(=O)c1ccccc1)Nc1ccc(Cl)cn1,17.3,0.4*,219.1,-5.4,3.4,103.1,0.1,96.3,0.0
Cc1cccc(Nc2nc(-c3ccncc3)cs2)c1,24.0,0.0,13.6,-8.2,-1.0,·,·,·,·
Cc1ccc(CN2C(=O)C(CC(C)C)Nc3ncnc(N4CCN(c5ccccc5)CC4)c32)cc1 (configuration not stated),·,-0.2,-21.9,-11.5,2.7,109.0,0.0,116.6,0.0
Cc1ccc(-c2csc(/C(C#N)=C/Nc3ccccc3SC(F)(F)F)n2)c(C)c1,7.4,0.5*,146.8,8.1,2.1,162.6,2.9,116.4,1.0
SMILES,AI-2 QS mod,Efflux pump inh,SUMO Mot1 rescue,ATG4B inhibitor,V-ATPase pHluor,Yeast cmpd fluor,Mdr1 pump inh,CaCdr2 efflux inh,Cdr1 pump inh
Cc1cccc(S(=O)(=O)Nc2nc3ccccc3nc2Nc2ccc3c(c2)OCO3)c1,3.7,10.0*,556.8,5.3,0.0,105.8,-0.1,118.2,0.0
C/C(=N\NC(=O)c1cc(Cl)ccc1O)c1ccc(Br)s1,0.0,7.6*,7.0,-2.4,-2.9,95.3,-0.3,103.6,0.0
COc1cccc(NC(=S)N2CCc3cc(OC)c(OC)cc3C2)c1,18.7,-0.1,-12.4,-8.1,-0.3,84.4,0.0,99.6,-0.4
COc1cc(SC)ccc1C(=O)Nc1nccs1,20.8,1.0*,-0.3,-10.2,-1.7,107.8,-0.1,95.6,-0.1
COC(=O)Cn1c(CN2CCOCC2)nc2c1c(=O)[nH]c(=O)n2C,6.5,1.2*,i,-2.0,-1.1,108.3,0.0,103.6,0.1
COc1ccc(C(=O)Nc2cccc(-c3cnc4ccccc4n3)c2)cc1,-8.1,0.1,91.0,-11.1,0.9,·,·,·,·
COc1cc(/C=C(\C#N)c2ccccn2)ccc1OCc1ccc(Cl)cc1,42.4,6.7*,-30.6,4.1,1.2,96.6,-0.1,112.4,0.1
CC1CCC(NC(=O)CNC(=O)Cc2cccc3ccccc23)CC1 (configuration not stated),·,-0.3,-1.4,-2.3,-0.5,·,·,·,·
CCOC(=O)C1(CCOc2ccccc2)CCN(Cc2cc(OC)ccc2OC)CC1,4.8,0.0,-14.9,0.4,-1.6,·,·,·,·
COc1cc(OC)cc(C(=O)Nc2cccc3nc(C)ccc23)c1,7.9,-0.1,92.4,1.7,-2.4,·,·,·,·
N#Cc1ccccc1OCC(=O)Nc1nnc(C2CC2)s1,·,-0.1,14.0,11.7,1.8,·,·,·,·
CCCCCCC1CC(C)(/C(C)=N/NC(N)=O)OC1=O (configuration not stated),28.4,-0.4,-2.9,-0.2,4.9,·,·,·,·
Cc1ccccc1OCCNC(=O)/C=C/c1ccc([N+](=O)[O-])cc1,0.2,-0.2,-6.4,3.5,0.6,·,·,·,·
Cc1ccc(S(=O)(=O)N(CC(=O)Nc2ccc(Cl)c([N+](=O)[O-])c2)C2CCCCC2)cc1,23.6,0.2,55.1,15.8,-5.3,·,·,·,·
